In all, about 300,000 compounds went through this assay and about 3,200 (1.1%) were called active. No stated cut-off is given here; in the data, active means inhibition above about 75%; inconclusive means no clear call, values can overlap the other calls; inactive means below that; tested in HMLE shEcad cells. Many of the other results were omitted from the sample, so actives are more common in it than they were.
Assay: growth suppression of cancer stem-like cells – cell-based, luminescence, primary screen (AID 2717)
Settings: cancer stem cell-like cells viability, at 7.5 µM, active compounds read high

Compound | inhibition
S=c1[nH]nc(-c2cc(-c3ccccc3)n[nH]2)n1/N=C/c1c2ccccc2cc2ccccc12 | 48% (inactive)
Cn1nc(C(F)(F)F)c(C(=O)Nc2cccc(C(F)(F)F)c2)c1SCc1ccc(Cl)cc1 | 105% (active)
CCN1CCN(CCNC(=O)c2ccc3c(c2)NC(=O)/C(=C\c2ccc(OC)c(OC)c2)S3)CC1 | 12.1% (inactive)
Cc1nn(-c2ccccc2)c(C)c1NC(=O)COc1ccc(Cl)cc1Cl | 22.1% (inactive)
O=C(/C=C/c1ccc(Cl)c([N+](=O)[O-])c1)c1ccc(O)cc1 | 80.8% (active)
CN(Cc1ccccc1)C(=O)COC(=O)/C=C/c1ccc2c(c1)OCO2 | -12% (inactive)
CC(C)(C)OC(=O)C[C@@H]1C/C=C\C[C@@H](CC(=O)N[C@@H](CO)Cc2ccccc2)C(=O)N2CCC[C@H]2COC1=O | -16.5% (inactive)
Cc1c(O)c(C)c2c(c1O)C(=O)C[C@@H](c1ccccc1)O2 | 1.32% (inactive)
CC(C)(C)c1ccc(C(=O)NCCn2c(N)c(C#N)c3nc4ccccc4nc32)cc1 | 35.6% (inactive)
Fc1ccc(/C=N/Nc2nc(-c3cccnc3)nc3ccccc23)cc1 | 5.78% (inactive)
O=C(Nc1cn(-c2ccccc2)nc1-c1ccccc1)c1ccccc1 | -3.4% (inactive)
Cc1ccc(NC(=O)c2cccc(S(=O)(=O)N3CCCc4ccccc43)c2)nc1 | 0.233% (inactive)
Cc1c(Cl)c([N+](=O)[O-])nn1CCCC(=O)Nc1cc(Cl)ccc1Cl | -11.4% (inactive)
CC(=O)CCC(=O)c1ccc2ccccc2c1 | -3.91% (inactive)
COCCn1c(C)cc(C(=O)CN2c3cccc4cccc(c34)S2(=O)=O)c1C | 12.1% (inactive)
COc1ccc(-c2c(C#Cc3ccsc3)c3cc(-c4ccc(CN5CCOCC5)cc4)ccc3n2C)cc1 | 31.2% (inactive)
Cc1c(C(=O)Nc2cccc(S(=O)(=O)N3CCOCC3)c2)oc2ccccc12 | -11% (inactive)
Cc1csc(NC(=S)Nc2cccc(Cl)c2)n1 | 78.6% (active)
CCCCn1c(CN2CCN(CCO)CC2)nc2ccccc21 | -13.9% (inactive)
CCC[C@H]1CCCC/C=C\CCCC(=O)OCCN1C(=O)OC(C)(C)C | -20.7% (inactive)
COc1cccc(C2=CC(=O)C[C@H](c3ccc(OC)c(OC)c3)C2)c1 | -9.08% (inactive)
CC1CC(=NNC(=O)C2COc3ccccc3O2)CC(C)(C)C1 (configuration not stated) | -9.31% (inactive)

Compound | inhibition
COc1cc(C=NNC(=O)c2cccnc2)ccc1OC(=O)c1ccccc1F | -6.57% (inactive)
S=c1[nH]nc(-c2cccnc2)n1/N=C/C(Cl)=C\c1ccccc1 | 8.61% (inactive)
O=C(CSc1ncn[nH]1)N/N=C/c1ccc(F)cc1 | 8.65% (inactive)
CCCCNc1nc2c(c(=O)n(C)c(=O)n2C)n1Cc1cccc(OC)c1 | -3.15% (inactive)
N#CCSc1nc2ccc(N3CCOCC3)cc2c(=O)n1CCc1ccccc1 | 77.9% (active)
CS(=O)(=O)c1ccc(C(=O)NNC(=O)c2cccs2)cc1 | -0.179% (inactive)
Cc1nn(C)c(C)c1NS(=O)(=O)c1ccc(OC(F)(F)F)cc1 | 1.58% (inactive)
O=C1c2cccc3cc(Br)cc(c23)C(=O)N1Nc1ccccc1 | 6.61% (inactive)
O=C(Nc1ccccc1)/C(=C/c1ccc([N+](=O)[O-])cc1)NC(=O)c1ccccc1 | -13% (inactive)
O=c1c(-c2cccc(Cl)c2)c[nH]n1-c1ccccc1 | 6.17% (inactive)
CN1C(=O)[C@H]2[C@@H](/C=C/c3ccccc3)N3C(=O)CN(Cc4ccc(-c5ccccc5)cc4)C(=O)[C@@]3(C)[C@H]2C1=O | -4% (inactive)
Cc1ccc(C)c(NC(=O)CN(C)C(=O)COc2ccc3ccccc3c2)c1 | -11.2% (inactive)
Cc1ccc(-c2nc(C#N)c(NCCCn3ccnc3)o2)cc1 | -10.2% (inactive)
CCCCOc1ccc(C(=O)NCC(=O)OCC(=O)c2c(N)n(C)c(=O)n(C)c2=O)cc1 | 11.8% (inactive)
COc1cccc2sc3cc(NCC[C@@H]4CCCN4C)ccc3c(=O)c12 | 6.75% (inactive)
COc1cc(OC)cc(-c2cc3ccc(F)cc3cn2)c1 | 47% (inactive)
Cc1ccc(OCc2nc3ccccc3n2C)cc1 | -4.74% (inactive)
COc1ccc(-c2sc3ccc(OC)cc3c2C#Cc2ccccn2)cc1 | 111% (active)
COc1ccc(Br)cc1C(=O)NC(=S)Nc1cc(-c2nc3ccccc3[nH]2)ccc1C | 86.6% (active)
CC(C)c1ccc(NC(=S)NNc2ccc(Cl)c(C(=O)O)c2)cc1 | -18.1% (inactive)
Cc1ccc(OCCC(=O)Nc2ccc(S(=O)(=O)Nc3nccs3)cc2)cc1 | -5.72% (inactive)
Cc1ccc2c(CN3CCN(S(=O)(=O)c4ccccc4C(F)(F)F)CC3)cc(=O)oc2c1 | 0.831% (inactive)

Compound | inhibition
CC1=NN(c2ccccc2)C(=O)C1C(=O)c1ccc([N+](=O)[O-])cc1 (configuration not stated) | -1.87% (inactive)
COc1cccc(NC(=O)CSc2nnc(C3CCCCC3)n2N)c1 | -6.52% (inactive)
CCN(C(=O)CSc1nnnn1-c1ccc(OC)cc1)C1CCS(=O)(=O)C1 (configuration not stated) | -11.6% (inactive)
CC(C)Cn1c(SCC(=O)Nc2ccc(Cl)cc2F)nc(O)cc1=O | -7.16% (inactive)
Cc1ccc2c(c1)c1ncn(Cc3ccc(F)cc3)c(=O)c1n2C | 21.8% (inactive)
CCOC(=O)N1CCN(C(=O)c2ccc(S(=O)(=O)Nc3cccc(C(F)(F)F)c3)cc2)CC1 | 8.22% (inactive)
CN1CCN(C2Cc3ccc(Cl)cc3Sc3ccc(F)cc32)CC1 (configuration not stated) | 101% (active)
Oc1ccccc1N1CCN(C(=S)NCc2ccccc2)CC1 | 12% (inactive)
O=C(NC(Nc1nc2ccc([N+](=O)[O-])cc2s1)(C(F)(F)F)C(F)(F)F)c1ccccc1 | 98.4% (active)
Cc1cccc(N=C2NC(=O)/C(=C/c3cn(C)c4ccccc34)S2)c1 | 47.4% (inactive)
Cc1noc(C)c1S(=O)(=O)N(C)C[C@H]1Oc2ccc(NC(=O)C3CCCCC3)cc2C(=O)N([C@H](C)CO)C[C@@H]1C | -25.9% (inactive)
O=C(COC(=O)/C=C/c1cccc(Cl)c1)NCc1cccs1 | 2.73% (inactive)
Cc1ccc(CNC(=O)CC(NC(=O)c2ccccc2)c2ccccc2)cc1 (configuration not stated) | -10.4% (inactive)
Cc1cccc2cc3c(N)c(C(=O)N4CCCc5ccccc54)sc3nc12 | 85.3% (active)
Nc1nonc1-n1nnc(C(=O)N/N=C/c2cc(Br)ccc2O)c1CSC1=NCCS1 | 108% (active)
CCN1CCN(CCNC(=O)c2ccc(/C=C3/Sc4ccccc4N(Cc4cccc(C)c4)C3=O)cc2)CC1 | 102% (active)
N#Cc1c(-c2ccccc2)nc(SCc2cccc(C(F)(F)F)c2)[nH]c1=O | 105% (active)
O=C(OCC(=O)N1CCCCCC1)c1ccc(Br)c(S(=O)(=O)N2CCOCC2)c1 | -10.2% (inactive)
O=C1/C(=C\c2cccnc2)CN(Cc2ccccc2)C/C1=C\c1cccnc1 | 90.1% (active)
COc1cc(OC)cc(-c2c(-c3ccc(F)cc3)c3cc(-c4ccc5cc[nH]c5c4)ccc3n2C)c1 | 14.4% (inactive)
CN(CC(=O)Nc1ccc(OC(F)F)cc1)S(=O)(=O)/C=C/c1ccccc1 | 7.09% (inactive)
O=C(C[C@@H]1C/C=C\CCC(=O)OC[C@@H]2CCCN2C1=O)NCCO | -0.206% (inactive)

Compound | inhibition
COc1ccc(-c2nn(-c3ccccc3)cc2/C=N/Nc2ccccn2)cc1OC | 10.5% (inactive)
O=c1c2ccccc2nc2n1C1(CCCCC1)Cc1ccccc1-2 | 76.3% (active)
CC(C)(C)OC(=O)C[C@@H]1C/C=C\C[C@H](CC(=O)N[C@@H](CO)Cc2ccccc2)C(=O)N[C@H](Cc2ccccc2)COC1=O | -5.32% (inactive)
CC(=O)C12CC(C)=C(C)CC1CC1C3CCC4=CC(=O)CCC4(C)C3CCC12C (configuration not stated) | 76.7% (active)
COc1ccc(/C=C/c2nnc(NC(=O)C(C)C)s2)cc1 | -1.02% (inactive)
O=C1C=C(c2cc(C(F)(F)F)cc(C(F)(F)F)c2)C[C@@H](c2ccc3c(c2)OCO3)C1 | 34.8% (inactive)
CCOC(=O)N/N=C/c1cn(Cc2ccccc2Cl)c2ccccc12 | 7.15% (inactive)
CCNC(=S)N1CCN(S(=O)(=O)c2ccc(Cl)s2)CC1 | -8.45% (inactive)
COc1ccccc1N1CCN(C(=O)CSc2nnc(-c3ccoc3C)o2)CC1 | -0.373% (inactive)
Cc1ccc(Nc2c3c(nc4ccccc24)CCC3)cc1 | 2.02% (inactive)
COC(=O)/C=C\C(=O)Nc1cccc([N+](=O)[O-])c1 | 88.5% (active)
CCCC(=O)Nc1nc2ccc(NC(=O)c3c(F)c(F)c(OC)c(F)c3F)cc2s1 | 92% (active)
COc1ccc(OC)c(/C=C/C(=O)c2ccc3c(c2)OCO3)c1 | 23.6% (inactive)
COc1ccc(Nc2ncnc3sc(-c4ccccc4)cc23)c(OC)c1 | 38.3% (inactive)
CCOC(=O)N1CCN(C(c2cccnc2)c2ccc3cccnc3c2O)CC1 (configuration not stated) | 30.6% (inactive)
Cc1ccc(CC(=O)Nc2ccc(OC(F)F)c(Cl)c2)cc1C | 33.3% (inactive)
C=CC[C@@H](CC(=O)N[C@@H](CO)Cc1ccccc1)C(=O)NCCOC(=O)[C@@H](CC=C)CC(=O)OC(C)(C)C | -6.46% (inactive)
O=C(OCC(=O)N1CCc2ccccc21)c1ccc([N+](=O)[O-])cc1 | 8.88% (inactive)
O=C(c1ccccc1)N1N=C(c2ccccc2O)CC1c1ccc(Br)cc1 (configuration not stated) | 8.94% (inactive)
CCSc1nnc(NC(=O)c2ccc(C)cc2)s1 | 15.4% (inactive)
CNC(=O)C(=O)N/N=C/c1ccccn1 | -9.33% (inactive)

From PubChem BioAssay AID2717 (Broad Institute, 2010)
